Reference: PubChem BioAssay (Tox21)
Results filed as inconclusive are left out. Active and inactive are the calls of the source. Unless noted, calls follow the shape of the full dose curve.

How the values were obtained:
[1] = qHTS assay to identify small molecule antagonists of the vitamin D receptor (VDR) signaling pathway - cell viability counter screen (AID 743225; active = well fitted curve in the direction sought with a large enough effect in the repeat runs; an effect the other way counts as inactive or inconclusive; also: % is scaled to controls: 0 for no effect and ±100 for the full control effect; nearly all actives have a fitted effect of over 50% in size)
Outline: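 Cytotoxicity counter screen read by CellTiter-Glo luminescence (30 min, room temperature) in the same wells as the VDR-bla antagonist readout. HEK 293T VDR-UAS-bla cells had 16 h at 37C with compound and 3 nM (final) 1-alpha,25-dihydroxyvitamin D3, then 2 h with FRET substrate.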

[2] = qHTS assay to identify small molecule agonists of the NFkB signaling pathway (AID 1159509; active = well fitted curve in the direction sought with a large enough effect in the signal ratio in the repeat runs, not every such curve was filed as active; the % refers to the signal ratio; also: series mostly up to about 61 µM; % is scaled to controls: 0 for no effect and ±100 for the full control effect)
Outline: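 Agonist activity was read as beta-lactamase-driven FRET change (460 and 530 nm emission, 405 nm excitation) following 1.5 hr substrate loading at room temperature. Beforehand, ME-180 NFkB-bla reporter cells were treated with compounds for 5 hr at 37 C.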

[3] = qHTS assay to identify small molecule agonists of the NFkB signaling pathway - cell viability counter screen (AID 1159515); also: series mostly up to about 61 µM; % is scaled to controls: 0 for no effect and ±100 for the full control effect; nearly all actives have a fitted effect of over 55% in size
Outline: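 Cells are seeded (2,000 NFkB-bla ME-180 per well), rested overnight, and dosed with DMSO-dissolved compounds for 5 hr at 37 C. Viability is then read by CellTiter-Glo luminescence after 30 min at room temperature.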

[4] = target: Nuclear receptor ROR-gamma (Homo sapiens) (UniProt P51449); assay: qHTS assay to identify small molecule antagonists of the retinoid-related orphan receptor gamma (ROR-gamma) signaling pathway (AID 1159521; active = well fitted curve in the direction sought with a large enough effect in the repeat runs; an effect the other way counts as inactive or inconclusive; also: top concentration of the series differs between compounds; % is scaled to controls: 0 for no effect and ±100 for the full control effect; nearly all actives have a fitted effect of over 50% in size)
Outline: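 Antagonist read-out: drop in luminescence (ONE-Glo) from an RORE-LUC reporter in CHO cells with doxycycline-inducible ROR-gamma; 2 hr compound pretreatment, 1 uM doxycycline, 16 hr incubation at 37 C.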

[5] = qHTS assay to identify small molecule agonists of the AP-1 signaling pathway - cell viability counter screen (AID 1159525); also: nearly all actives have a fitted effect of over 55% in size
Outline: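 Same-well cytotoxicity counter screen of the Tox21 10K library in ME-180 cells. The readout is ATP-dependent luminescence after 5 h compound treatment. Data are normalised to DMSO and tetra n-octyl ammonium bromide controls.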

[6] = qHTS assay to identify small molecule agonists of the AP-1 signaling pathway (AID 1159526); also: % is scaled to controls: 0 for no effect and ±100 for the full control effect
[7] = qHTS assay to identify small molecule agonists of the vitamin D receptor (VDR) signaling pathway - cell viability counter screen (AID 743224; active = well fitted curve in the direction sought with a large enough effect in the repeat runs; an effect the other way counts as inactive or inconclusive; also: series mostly up to about 63 µM; % is scaled to controls: 0 for no effect and ±100 for the full control effect; nearly all actives have a fitted effect of over 50% in size)
Outline: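 Cells: VDR-bla, 2,000/well, settled 4 h. Treatment: compounds in DMSO, 16 h, 37C/5% CO2. Readout: CellTiter-Glo luminescence after 30 min RT.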

[8] = qHTS assay to identify small molecule agonists of the endoplasmic reticulum stress response signaling pathway - cell viability counter screen (AID 1159517);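 also: HeLa cells carrying an ER stress response element beta-lactamase reporter; series mostly up to about 61 µM; % is scaled to controls: 0 for no effect and ±100 for the full control effect; nearly all actives have a fitted effect of over 50% in size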
Outline: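 In parallel with the ESRE reporter read, cytotoxicity was scored by CellTiter-Glo luminescence (30 min, room temperature) on HeLa ESRE-bla cells dosed for 5 hr.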

[9] = qHTS assay to identify small molecule antagonists of the retinoid-related orphan receptor gamma (ROR-gamma) signaling pathway - cell viability counter screen (AID 1159520; active = well fitted curve in the direction sought with a large enough effect in the repeat runs; an effect the other way counts as inactive or inconclusive)
Outline: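 Tet-on ROR gamma CHO cells were given compounds for 2 hr, then doxycycline hyclate at 1 uM final, and incubated 16 hr at 37 C. Viability was measured as ATP content by CellTiter-Glo luminescence.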

[10] = qHTS assay to identify small molecule agonists of the endoplasmic reticulum stress response signaling pathway (AID 1159516; active = well fitted activation curve with a large enough effect in the signal ratio in the repeat runs, not every such curve was filed as active; the % refers to the signal ratio; also: % is scaled to controls: 0 for no effect and ±100 for the full control effect)
Outline: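 Cells are seeded at 1,500 per well and incubated overnight. Compounds in DMSO are added for 5 hr at 37 C, then beta-lactamase FRET substrate for 2 hr at room temperature, and fluorescence at 460 and 530 nm is measured.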

CC(=O)/C=C/C1C(C)=CCC(C)C1(C)C (configuration not stated)
inactive: outcome [1] | outcome [2] | outcome [3] | outcome [4] | outcome [5] | outcome [6]

O=C(/N=N/C(=O)OCc1ccccc1)OCc1ccccc1
inactive: Potency [7] | outcome [1] | outcome [2] | outcome [3] | Potency [8] | outcome [4] | outcome [5] | outcome [6]

Cc1ccccc1N=O
inactive: outcome [1] | outcome [2] | outcome [3] | Potency [8] | outcome [9] | outcome [5] | outcome [6]

CC(=O)OC(C)OC(=O)C(C)c1ccc(-c2ccccc2)c(F)c1 (configuration not stated)
inactive: Potency [7] | outcome [1] | outcome [2] | outcome [3] | Potency [8] | outcome [9] | outcome [4] | outcome [5] | outcome [6]

O=C(O)CCSSCCC(=O)O
inactive: Potency [7] | outcome [1] | outcome [2] | outcome [3] | Potency [8] | outcome [9] | outcome [5] | outcome [6]

CC(C(=O)O)c1ccc2c(c1)CC(=O)c1ccccc1S2 (configuration not stated)
inactive: outcome [2] | outcome [3] | Potency [8] | outcome [4] | outcome [5] | outcome [6]

CC(C)(C)c1nnc(NS(=O)(=O)c2ccc(N)cc2)s1
inactive: Potency [7] | outcome [1] | outcome [2] | outcome [3] | Potency [8] | outcome [9] | outcome [4] | outcome [5] | outcome [6]

O=C(O)C(=O)Cc1ccccc1
inactive: outcome [1] | outcome [2] | outcome [3] | Potency [8] | outcome [9] | outcome [4] | outcome [5] | outcome [6]

CCCCCCCCCC(C)=O
inactive: Potency [7] | outcome [1] | outcome [2] | outcome [3] | Potency [8] | outcome [9] | outcome [4] | outcome [5] | outcome [6]

C[Si](C)=O
inactive: activity change, negative = cytotoxicity [7] 2.87% [at 5.95 µM] | viability change, negative = cytotoxic [1] 6.84% [at 6.95 µM] | activation [2] 0.149% [at 6.95 µM] | activity, negative = cytotoxic [3] 10.4% [at 6.95 µM] | activity change, negative = cytotoxicity [8] -12.1% [at 6.95 µM] | activity, negative = cytotoxicity [9] 0.127% [at 8.39 µM] | activity change, negative = inhibition [4] 3.36% [at 8.39 µM] | viability change, negative = cytotoxic [5] -14.5% [at 6.97 µM] | activation [6] -3.55% [at 6.97 µM]

CC(C)C(=O)OCc1cccc(OC(=O)[C@@H]2N3C(=O)[C@@H](NC(=O)Cc4ccccc4)[C@H]3SC2(C)C)c1
inactive: Potency [7] | outcome [1] | outcome [2] | outcome [3] | Potency [8] | outcome [9] | outcome [4] | outcome [5] | outcome [6]

COCCOC(=O)C1=C(C)NC(C)=C(C(=O)OC(C)C)C1c1cccc([N+](=O)[O-])c1 (configuration not stated)
inactive: Potency [7] | outcome [1] | outcome [2] | outcome [3] | Potency [8] | outcome [4] | outcome [5] | outcome [6]

C=C1CC/C=C(\C)CC[C@@H]2[C@@H]1CC2(C)C
inactive: Potency [7] | outcome [1] | outcome [2] | outcome [3] | Potency [8] | outcome [9] | outcome [4] | outcome [5] | outcome [6]

COC(=O)CCCCCCCC(=O)OC
inactive: outcome [1] | outcome [2] | outcome [3] | Potency [8] | outcome [9] | outcome [4] | outcome [5] | outcome [6]

COc1ccc2c(c1OC)C(=O)O[C@@H]2[C@H]1c2c(cc3c(c2OC)OCO3)CCN1C
inactive: Potency [7] | outcome [1] | outcome [2] | outcome [3] | outcome [9] | outcome [4] | outcome [5] | outcome [6]

CCO[Si](CCCS)(OCC)OCC
inactive: Potency [7] | outcome [1] | outcome [2] | outcome [3] | Potency [8] | outcome [9] | outcome [4] | outcome [5] | outcome [6]

Nc1cccc(O)c1
inactive: outcome [2] | outcome [3] | Potency [8] | outcome [4] | outcome [5] | outcome [6]

CC1=CCC(C(C)C)=CC1
inactive: Potency [7] | outcome [1] | outcome [3] | outcome [10] | outcome [9] | outcome [5] | outcome [6]

O=C(O)Cc1ccc(Cl)cc1Cl
inactive: Potency [7] | outcome [1] | outcome [2] | outcome [3] | Potency [8] | outcome [9] | outcome [4] | outcome [5] | outcome [6]

CNS(=O)(=O)CCc1ccc2[nH]cc(C3CCN(C)CC3)c2c1
inactive: Potency [7] | outcome [2] | outcome [3] | Potency [8] | outcome [9] | outcome [4] | outcome [5] | outcome [6]

O=C1c2cccc3c2[C@H](CCC3)CN1[C@@H]1CN2CCC1CC2
inactive: Potency [7] | outcome [1] | outcome [2] | outcome [3] | Potency [8] | outcome [9] | outcome [4] | outcome [5] | outcome [6]

Cc1cc2cc3c(C)cc(=O)oc3c(C)c2o1
inactive: Potency [7] | outcome [1] | outcome [2] | outcome [3] | Potency [8] | outcome [9] | outcome [4] | outcome [5] | outcome [6]

Nc1ccc([N+](=O)[O-])c(N)c1
inactive: Potency [7] | outcome [1] | outcome [2] | outcome [3] | Potency [8] | outcome [9] | outcome [4] | outcome [5] | outcome [6]

OCCN(CCO)c1cccc(Cl)c1
inactive: Potency [7] | outcome [2] | outcome [3] | Potency [8] | outcome [9] | outcome [4] | outcome [5] | outcome [6]

Oc1ccccc1-c1nnco1
inactive: Potency [7] | outcome [1] | outcome [2] | outcome [3] | Potency [8] | outcome [9] | outcome [4] | outcome [5] | outcome [6]

CC(=O)NCc1c(I)c(NC(C)=O)c(I)c(C(=O)O)c1I
inactive: Potency [7] | outcome [1] | outcome [2] | outcome [3] | Potency [8] | outcome [9] | outcome [5] | outcome [6]
